Source: article PMC7862700, “An all-to-all approach to the identification of sequence-specific readers for epigenetic DNA modifications on cytosine”

What was measured:
Test in all cases: DAPPL (digital affinity profiling via proximity ligation, sequencing); 10 mM Tris-HCl pH 7.5, 50 mM NaCl, 1 mM DTT, 4% glycerol, room temperature, 30 min; GST-TFs on glutathione beads, 16-mer random dsDNA library, 0.1% formaldehyde crosslink after washing; high values mean tight binding
Conditions in all cases: protein: recombinant; tags: N-terminal GST; dsDNA, one strand shown
ELK1 = target: T1, ELK1 (Homo sapiens, UniProt P19419 1-428)
T1 sequence: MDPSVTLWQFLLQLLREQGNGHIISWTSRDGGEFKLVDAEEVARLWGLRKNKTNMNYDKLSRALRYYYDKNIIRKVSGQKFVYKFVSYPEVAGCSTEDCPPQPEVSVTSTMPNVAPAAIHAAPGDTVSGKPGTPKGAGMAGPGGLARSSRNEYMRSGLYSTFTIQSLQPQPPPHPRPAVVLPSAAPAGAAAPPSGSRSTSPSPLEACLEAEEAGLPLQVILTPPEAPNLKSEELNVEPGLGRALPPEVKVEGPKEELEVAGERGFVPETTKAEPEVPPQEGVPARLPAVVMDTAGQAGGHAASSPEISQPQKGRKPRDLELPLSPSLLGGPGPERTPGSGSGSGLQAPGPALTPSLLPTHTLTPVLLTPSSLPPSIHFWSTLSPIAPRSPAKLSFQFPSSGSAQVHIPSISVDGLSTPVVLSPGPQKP
Procedure, shortened: (§1)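 Human transcription factors fused to GST were expressed in yeast, captured on glutathione beads, given DNA barcodes and pooled with a GST-only negative control. Pools were incubated with 200 nmole of a 16-mer random double-stranded DNA library in Tris/NaCl/DTT/glycerol buffer at room temperature for 30 min. They were then washed, crosslinked with 0.1% formaldehyde, proximity-ligated (BsaI/T4 ligase, 1 h, 37 °C), PCR-amplified and sequenced on an Illumina NextSeq500. Binding signal is each 6-mer's read frequency for a factor divided by its frequency for the GST control.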

GABPA = target: T2, GABPA (Homo sapiens, UniProt Q06546 1-454)
T2 sequence: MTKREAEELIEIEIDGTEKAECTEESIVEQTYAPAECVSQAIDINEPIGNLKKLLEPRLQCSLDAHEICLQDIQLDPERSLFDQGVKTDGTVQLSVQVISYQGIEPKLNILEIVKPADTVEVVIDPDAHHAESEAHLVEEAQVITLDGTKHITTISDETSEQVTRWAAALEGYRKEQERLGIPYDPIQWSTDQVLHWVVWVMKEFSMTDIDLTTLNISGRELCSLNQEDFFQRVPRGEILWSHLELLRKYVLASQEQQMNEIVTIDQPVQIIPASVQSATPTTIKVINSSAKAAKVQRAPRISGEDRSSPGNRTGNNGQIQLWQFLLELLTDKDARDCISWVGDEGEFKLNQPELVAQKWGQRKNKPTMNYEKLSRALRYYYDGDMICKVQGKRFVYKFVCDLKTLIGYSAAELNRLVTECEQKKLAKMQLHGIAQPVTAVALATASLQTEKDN
Procedure, shortened: as §1

ERG = target: T3, ERG (Homo sapiens, UniProt P11308 1-479)
T3 sequence: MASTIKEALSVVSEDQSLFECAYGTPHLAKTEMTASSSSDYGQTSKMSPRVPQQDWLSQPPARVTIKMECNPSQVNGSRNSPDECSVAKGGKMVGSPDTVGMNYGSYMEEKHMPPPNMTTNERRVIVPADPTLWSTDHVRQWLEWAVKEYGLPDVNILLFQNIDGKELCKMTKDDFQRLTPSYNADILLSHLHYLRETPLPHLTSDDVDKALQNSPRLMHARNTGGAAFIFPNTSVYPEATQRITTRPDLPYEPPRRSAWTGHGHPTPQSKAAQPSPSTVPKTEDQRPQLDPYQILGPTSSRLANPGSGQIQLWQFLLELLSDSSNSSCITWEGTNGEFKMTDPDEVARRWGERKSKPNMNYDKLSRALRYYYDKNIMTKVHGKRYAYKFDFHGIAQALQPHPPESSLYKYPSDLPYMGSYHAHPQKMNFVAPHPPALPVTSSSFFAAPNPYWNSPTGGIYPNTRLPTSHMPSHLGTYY
Procedure, shortened: as §1

EHF = target: T4, EHF (Homo sapiens, UniProt Q9NZC4 1-300)
T4 sequence: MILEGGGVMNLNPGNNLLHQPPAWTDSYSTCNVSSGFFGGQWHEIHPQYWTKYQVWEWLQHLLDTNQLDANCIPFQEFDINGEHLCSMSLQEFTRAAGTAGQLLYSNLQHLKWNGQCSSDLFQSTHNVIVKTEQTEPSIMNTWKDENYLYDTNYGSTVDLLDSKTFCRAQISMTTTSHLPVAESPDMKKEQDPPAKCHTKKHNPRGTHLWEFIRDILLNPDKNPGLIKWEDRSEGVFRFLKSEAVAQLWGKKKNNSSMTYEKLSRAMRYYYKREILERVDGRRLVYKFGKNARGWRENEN
Procedure, shortened: as §1

SPIB = SPIB (Homo sapiens, UniProt Q01892 1-262)
Procedure, shortened: as §1

ETV5 = ETV5 (Homo sapiens, UniProt P41161 1-510)
Procedure, shortened: as §1

ETV2 = target: T5, ETV2 (Homo sapiens, UniProt O00321 1-342)
T5 sequence: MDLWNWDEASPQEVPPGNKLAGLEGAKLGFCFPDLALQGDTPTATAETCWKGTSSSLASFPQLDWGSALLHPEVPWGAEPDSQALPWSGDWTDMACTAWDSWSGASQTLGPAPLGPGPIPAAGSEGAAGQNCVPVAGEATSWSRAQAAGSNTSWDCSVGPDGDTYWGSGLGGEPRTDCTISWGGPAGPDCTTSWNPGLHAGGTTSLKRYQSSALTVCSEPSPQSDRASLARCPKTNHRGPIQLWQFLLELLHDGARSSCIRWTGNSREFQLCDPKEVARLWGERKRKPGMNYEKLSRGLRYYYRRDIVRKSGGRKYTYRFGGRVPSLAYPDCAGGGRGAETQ
Procedure, shortened: as §1

ELF3 = target: T6, ELF3 (Homo sapiens, UniProt P78545 1-371)
T6 sequence: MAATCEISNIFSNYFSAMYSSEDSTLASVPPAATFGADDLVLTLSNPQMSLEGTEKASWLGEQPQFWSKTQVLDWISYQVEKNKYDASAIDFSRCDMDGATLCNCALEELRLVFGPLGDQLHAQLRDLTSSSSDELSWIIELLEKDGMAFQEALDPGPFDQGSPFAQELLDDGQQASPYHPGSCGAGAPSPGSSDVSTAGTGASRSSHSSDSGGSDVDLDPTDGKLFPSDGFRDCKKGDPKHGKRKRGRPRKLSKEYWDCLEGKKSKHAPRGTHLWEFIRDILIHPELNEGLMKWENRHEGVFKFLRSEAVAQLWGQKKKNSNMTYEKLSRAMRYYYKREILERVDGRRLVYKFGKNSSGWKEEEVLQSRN
Procedure, shortened: as §1

ERF = target: T7, ERF (Homo sapiens, UniProt P50548 1-548)
T7 sequence: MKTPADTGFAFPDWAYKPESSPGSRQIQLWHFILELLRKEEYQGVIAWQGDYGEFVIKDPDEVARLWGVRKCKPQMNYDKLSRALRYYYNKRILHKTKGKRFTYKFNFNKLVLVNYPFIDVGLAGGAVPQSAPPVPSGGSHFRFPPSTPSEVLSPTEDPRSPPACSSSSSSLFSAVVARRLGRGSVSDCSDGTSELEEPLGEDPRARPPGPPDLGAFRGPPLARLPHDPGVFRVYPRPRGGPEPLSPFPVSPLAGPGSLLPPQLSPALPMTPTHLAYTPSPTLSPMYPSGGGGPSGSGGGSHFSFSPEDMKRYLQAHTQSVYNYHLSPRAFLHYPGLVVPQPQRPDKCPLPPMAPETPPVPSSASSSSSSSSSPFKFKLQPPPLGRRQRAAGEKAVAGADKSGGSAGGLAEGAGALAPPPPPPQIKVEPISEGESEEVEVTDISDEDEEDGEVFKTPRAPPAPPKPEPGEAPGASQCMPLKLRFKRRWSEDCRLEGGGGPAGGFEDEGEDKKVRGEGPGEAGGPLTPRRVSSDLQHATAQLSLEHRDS
Procedure, shortened: as §1

ETS2 = target: T8, ETS2 (Homo sapiens, UniProt P15036 1-469)
T8 sequence: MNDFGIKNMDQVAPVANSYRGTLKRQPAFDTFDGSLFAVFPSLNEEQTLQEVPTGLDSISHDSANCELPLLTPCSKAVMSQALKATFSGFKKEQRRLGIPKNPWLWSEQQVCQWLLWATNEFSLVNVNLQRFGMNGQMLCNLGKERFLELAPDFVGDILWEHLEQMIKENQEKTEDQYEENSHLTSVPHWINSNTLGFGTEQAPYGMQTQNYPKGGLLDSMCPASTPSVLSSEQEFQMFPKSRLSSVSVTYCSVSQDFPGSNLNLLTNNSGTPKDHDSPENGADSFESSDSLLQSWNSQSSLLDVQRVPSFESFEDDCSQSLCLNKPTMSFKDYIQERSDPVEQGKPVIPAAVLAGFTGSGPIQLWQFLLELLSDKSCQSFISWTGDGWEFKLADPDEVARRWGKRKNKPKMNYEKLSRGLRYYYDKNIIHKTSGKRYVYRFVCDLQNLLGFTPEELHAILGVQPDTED
Procedure, shortened: as §1

SPDEF = target: T9, SPDEF (Homo sapiens, UniProt O95238 1-335)
T9 sequence: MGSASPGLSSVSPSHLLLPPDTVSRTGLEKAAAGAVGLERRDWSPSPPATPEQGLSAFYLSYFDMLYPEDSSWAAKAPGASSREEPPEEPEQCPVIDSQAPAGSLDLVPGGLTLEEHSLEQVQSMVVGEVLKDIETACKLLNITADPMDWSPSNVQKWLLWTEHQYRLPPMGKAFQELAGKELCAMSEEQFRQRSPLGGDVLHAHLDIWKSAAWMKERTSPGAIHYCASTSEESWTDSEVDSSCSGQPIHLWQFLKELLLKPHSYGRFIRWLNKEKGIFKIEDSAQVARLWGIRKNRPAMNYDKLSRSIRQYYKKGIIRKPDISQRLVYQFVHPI
Procedure, shortened: as §1

ETV7 = target: T10, ETV7 (Homo sapiens, UniProt Q9Y603 1-341)
T10 sequence: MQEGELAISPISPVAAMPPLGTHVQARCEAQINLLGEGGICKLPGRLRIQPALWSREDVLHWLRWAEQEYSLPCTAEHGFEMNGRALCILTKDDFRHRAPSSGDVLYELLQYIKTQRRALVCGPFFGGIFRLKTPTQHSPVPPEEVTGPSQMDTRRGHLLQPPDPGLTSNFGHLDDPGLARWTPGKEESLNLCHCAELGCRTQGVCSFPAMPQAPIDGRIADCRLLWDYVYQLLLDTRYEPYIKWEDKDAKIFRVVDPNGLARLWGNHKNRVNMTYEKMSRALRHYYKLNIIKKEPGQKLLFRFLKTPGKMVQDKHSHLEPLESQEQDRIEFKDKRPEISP
Procedure, shortened: as §1

ETV6 = ETV6 (Homo sapiens, UniProt P41212 1-452)
Procedure, shortened: as §1

ETV6, sequence (P41212 whole entry): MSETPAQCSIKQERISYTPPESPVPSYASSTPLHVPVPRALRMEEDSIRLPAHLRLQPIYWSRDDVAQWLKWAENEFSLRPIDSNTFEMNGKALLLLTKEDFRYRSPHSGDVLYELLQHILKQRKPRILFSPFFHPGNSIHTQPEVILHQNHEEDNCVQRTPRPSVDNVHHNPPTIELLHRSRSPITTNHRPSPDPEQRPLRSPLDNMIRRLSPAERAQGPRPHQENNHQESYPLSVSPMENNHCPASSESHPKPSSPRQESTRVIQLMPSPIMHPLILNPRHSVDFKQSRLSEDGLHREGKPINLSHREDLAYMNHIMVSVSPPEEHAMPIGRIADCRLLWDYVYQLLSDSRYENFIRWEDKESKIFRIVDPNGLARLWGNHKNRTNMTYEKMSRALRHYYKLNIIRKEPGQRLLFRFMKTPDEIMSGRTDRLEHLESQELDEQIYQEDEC
SPIB, sequence (Q01892 whole entry): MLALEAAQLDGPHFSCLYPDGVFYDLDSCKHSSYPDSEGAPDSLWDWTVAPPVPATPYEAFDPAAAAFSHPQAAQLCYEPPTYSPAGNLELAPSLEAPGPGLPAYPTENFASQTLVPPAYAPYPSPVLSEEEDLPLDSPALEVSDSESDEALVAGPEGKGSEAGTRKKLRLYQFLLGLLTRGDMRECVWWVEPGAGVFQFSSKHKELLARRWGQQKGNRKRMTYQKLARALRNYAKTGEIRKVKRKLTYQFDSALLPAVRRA
ETV5, sequence (P41161 whole entry): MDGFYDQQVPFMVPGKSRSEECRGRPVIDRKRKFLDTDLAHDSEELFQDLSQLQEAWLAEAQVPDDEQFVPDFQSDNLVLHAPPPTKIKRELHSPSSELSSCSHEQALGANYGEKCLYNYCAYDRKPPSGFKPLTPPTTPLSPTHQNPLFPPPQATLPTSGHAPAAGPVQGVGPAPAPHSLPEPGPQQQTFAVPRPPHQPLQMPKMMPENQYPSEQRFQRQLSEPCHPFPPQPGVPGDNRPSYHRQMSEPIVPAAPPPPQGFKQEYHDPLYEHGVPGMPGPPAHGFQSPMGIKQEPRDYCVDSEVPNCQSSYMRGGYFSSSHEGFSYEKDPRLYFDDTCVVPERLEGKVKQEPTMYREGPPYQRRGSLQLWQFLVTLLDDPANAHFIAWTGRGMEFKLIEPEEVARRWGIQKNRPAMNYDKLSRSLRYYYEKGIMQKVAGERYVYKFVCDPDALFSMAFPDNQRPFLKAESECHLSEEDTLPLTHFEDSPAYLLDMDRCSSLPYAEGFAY

Q: With TGGGAA as the sequence, how does the binding signal (ELK1) read?
A: 1.08 fold enrichment (6-mer frequency, TF over GST control)

Q: And the binding signal (GABPA)?
A: 1.05 fold enrichment (6-mer frequency, TF over GST control)

Q: What about the binding signal (ERG) of the same sequence?
A: 1.02 fold enrichment (6-mer frequency, TF over GST control)

Q: And the binding signal (EHF)?
A: 1.04 fold enrichment (6-mer frequency, TF over GST control)

Q: And the binding signal (SPIB)?
A: 1.05 fold enrichment (6-mer frequency, TF over GST control)

Q: And the binding signal (ETV5)?
A: 1.04 fold enrichment (6-mer frequency, TF over GST control)

Q: And the binding signal (ETV2)?
A: 1.02 fold enrichment (6-mer frequency, TF over GST control)

Q: What about the binding signal (ELF3) of the same sequence?
A: 1.13 fold enrichment (6-mer frequency, TF over GST control)

Q: And the binding signal (ERF)?
A: 1.04 fold enrichment (6-mer frequency, TF over GST control)

Q: And the binding signal (ETS2)?
A: 1.02 fold enrichment (6-mer frequency, TF over GST control)

Q: And the binding signal (SPDEF)?
A: 1.01 fold enrichment (6-mer frequency, TF over GST control)

Q: What about the binding signal (ETV7) of the same sequence?
A: 1.09 fold enrichment (6-mer frequency, TF over GST control)

Q: And the binding signal (ETV6)?
A: 1.17 fold enrichment (6-mer frequency, TF over GST control)
